Measured values from PubChem BioAssay.
Activity calls are given as the source filed them.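 The calls were made as follows, unless noted: active = visually confirmed hit in the image check and inhibition above 20%; inconclusive = visually confirmed hit but inhibition not above 20%; inactive = no visual hit in the image check.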

Experiments:
[1] = inhibitors of TNFa-induced NFkB p65 translocation, primary screen, imaging, HUVEC, MLSMR starter and 10KST1 sets (AID 438;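 active = inhibition above 20% together with a positive visual image hit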;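 also: compound added about 3h40 before a 20 min TNFalpha stimulation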;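 as to inhibition: signal is the nuclear over cytoplasmic p65 intensity ratio per well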); settings: HUVEC TNFa-induced p65 nuclear translocation; cell count: measured here: nuclei count (cytotoxicity indicator), at 2.08 µM; inhibition: at 2 µM, stronger effect = higher value, 0% TNFa-plus-vehicle, 100% no-TNFa wells
[2] = reduction of polyQ htt aggregates in cells – imaging, exon1htt(103Q)mCFP cells, high-content imaging, primary screen (AID 483;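 active = visual image review flags a hit and inhibition of aggregation exceeds 20%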;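 also: compound exposure lasted 3 days before fixation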;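 as to nuclei count: percent of the per-plate median nuclei count of sample wells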); settings: exon1htt(103Q)mCFP cell line, aggregate imaging, at 2 µM; inhibition of aggregation: stronger effect = higher value; nuclei count: measured here: cell count, toxicity
[3] = endothelial E-selectin expression blockers – imaging, HUVEC, immunofluorescence, MLSMR starter and 10KST1 sets, primary screen (AID 487); settings: HUVEC TNFalpha-induced E-selectin immunofluorescence imaging, at 2 µM; inhibition: stronger effect = higher value; nuclei count: measured here: cell number, toxicity;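 as to inhibition: signal is fraction of cell area covered by stained E-selectin grains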;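 as to nuclei count: 100% = median nuclei count of all wells on the same plate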
[4] = Primary imaging screen for DUSP6 inhibitors that restore phospho-Erk in transfected HeLa cells, chemical complementation (AID 609;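 active = compounds giving at least 50% inhibition in the cell-based MKP-3 phosphatase rescue imaging test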;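 as to inhibition: phospho-Erk level distribution per well compared with pooled transfected vehicle control wells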); settings: HeLa MKP-3 transfected, phospho-Erk imaging KS statistic, at 10 µM, cells stimulated with TPA for 15 min
[5] = biological target: Dual specificity protein phosphatase 6 (Homo sapiens) (UniProt Q16828); test: as above; settings: HeLa MKP-3 transfected, phospho-Erk imaging KS statistic; at 10 µM; stronger effect = higher value; cells stimulated with TPA for 15 min
[6] = biological target: Voltage-gated potassium channel subunit beta-2 (Rattus norvegicus) (UniProt P62483); test: inhibitors of rat Kvbeta2 reductase activity – biochemical, NADPH fluorescence, primary screen (AID 622;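 active = fluorescence slope higher than the sample average by over 3 SD, cut at about -0.22 in these data, passing the limit was not always enough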;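 also: slope of raw intensity against log time taken from 70 to 1610 s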); settings: recombinant KvBeta, 4-cyanobenzaldehyde reduction, at 10 µM, stronger effect = higher value
[7] = biological target: Voltage-gated potassium channel subunit beta-2 (Rattus norvegicus) (UniProt P62483); test: enhancers of rat Kvbeta2 NADPH turnover – biochemical, NADPH fluorescence, primary screen (AID 623;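 active = NADPH fluorescence slope more negative than the mean of all samples by about 3 SD, 99.7% confidence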;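 also: fluorescence intensity change per second fitted from 20 to 320 s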); settings: Recombinant KvBeta, NADPH fluorescence decrease slope, 10 min; at 10 µM; stronger effect = lower value
[8] = biological target: Alpha-2C adrenergic receptor (Homo sapiens) (UniProt P18825); test: compounds altering alpha2C-coupled GIRK flux – cell-based, HEK293 alpha2C/GIRK1/2, thallium flux, primary screen (AID 624;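 active = fluorescence slope after compound addition differing from the mean of all screened samples at 99.7% confidence, in either direction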;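 also: slope of fluorescence ratio to pre-addition baseline per second over 15 to 24 s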); settings: thallium flux BTC fluorescence, at 10 µM, actives lie on both sides
[9] = inhibitors of larval lipid processing in zebrafish, primary screen, whole organism, PED6 fluorescence, gall bladder and intestine (AID 686;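 active = a full or partial loss of lipid-probe fluorescence in the fish gall bladder, intestine or both, judged by eye; inactive = no fluorescence loss, or compound toxic to the fish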;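 also: larvae 5 to 7 days old with five fish per well; signal comes from phospholipase A2 cleavage of quenched PED6 carried via bile; overnight exposure to compound and PED6 before scoring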); settings: Zebrafish larvae PED6 lipid processing, fluorescence scoring; screened at 20 µM (by protocol)
[10] = loss of swimming-algae plug formation – whole organism, Chlamydomonas reinhardtii, WT vs cilia-less mutant, absorbance, 96-well, primary screen (AID 463189;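 active = inhibition at or above 50% relative to wild type and mutant plate controls; inactive = inhibition below 50%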;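 also: 0% = wild type cc124 cells in DMSO and 100% = ciliumless bld1 mutant cells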); settings: Chlamydomonas reinhardtii gravitaxis, OD600 absorbance, 2 days; at 10 µM; stronger effect = higher value
[11] = blockers of RIG-like receptor reporter activation – cell-based, Sendai virus stimulus, luciferase, 10K MLSCN set, TLR/RLR signaling modifier project, primary screen (AID 602276;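 active = inhibition at or above 50% at 10 µM; inactive = inhibition below 50%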;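 also: firefly luciferase from ISG56 promoter only with Renilla not read in this screen; 0% = Sendai virus plus DMSO and 100% = medium plus DMSO without virus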); settings: HEK293 RL24 IRF3 luciferase reporter, at 10 µM, stronger effect = higher value
[12] = TLR3 IRF3 reporter activation blockers – cell-based, poly I:C stimulus, luciferase, 10K MLSCN set, primary screen (AID 602277;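 active = inhibition of the reporter signal at or above 50%; inactive = inhibition below 50%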); settings: HEK293-TLR3 RL24 IRF3 luciferase reporter, at 10 µM, stronger effect = higher value
[13] = measured here: cell density z-score
[14] = measured here: nuclear c-Myc green intensity z-score
[15] = measured here: nuclear pErk red intensity z-score, stronger effect = higher value

Chain of Voltage-gated potassium channel subunit beta-2 (Rattus norvegicus) (P62483 whole entry, looked up): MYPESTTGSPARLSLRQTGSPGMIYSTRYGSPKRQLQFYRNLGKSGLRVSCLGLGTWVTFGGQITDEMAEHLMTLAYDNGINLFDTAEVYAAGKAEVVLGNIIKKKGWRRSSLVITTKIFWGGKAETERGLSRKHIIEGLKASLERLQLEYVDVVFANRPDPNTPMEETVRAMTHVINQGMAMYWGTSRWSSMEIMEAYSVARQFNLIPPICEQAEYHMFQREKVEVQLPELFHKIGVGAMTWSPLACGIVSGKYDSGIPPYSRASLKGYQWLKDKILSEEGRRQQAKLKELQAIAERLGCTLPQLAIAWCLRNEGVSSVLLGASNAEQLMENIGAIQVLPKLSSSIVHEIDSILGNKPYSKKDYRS
Chain of Alpha-2C adrenergic receptor (Homo sapiens) (P18825 whole entry, looked up): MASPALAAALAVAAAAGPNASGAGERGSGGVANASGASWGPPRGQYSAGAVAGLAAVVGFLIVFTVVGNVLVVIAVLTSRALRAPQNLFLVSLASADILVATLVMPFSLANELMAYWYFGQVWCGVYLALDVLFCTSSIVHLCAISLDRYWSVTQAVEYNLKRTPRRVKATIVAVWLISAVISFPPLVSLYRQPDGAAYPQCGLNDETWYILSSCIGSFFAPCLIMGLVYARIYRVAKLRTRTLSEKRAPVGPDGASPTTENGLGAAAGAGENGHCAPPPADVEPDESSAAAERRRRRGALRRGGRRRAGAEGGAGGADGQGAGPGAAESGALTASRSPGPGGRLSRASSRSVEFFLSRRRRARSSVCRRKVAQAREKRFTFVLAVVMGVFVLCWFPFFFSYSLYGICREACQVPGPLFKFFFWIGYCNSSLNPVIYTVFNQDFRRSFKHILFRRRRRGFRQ
Chain of Dual specificity protein phosphatase 6 (Homo sapiens) (Q16828 whole entry, looked up): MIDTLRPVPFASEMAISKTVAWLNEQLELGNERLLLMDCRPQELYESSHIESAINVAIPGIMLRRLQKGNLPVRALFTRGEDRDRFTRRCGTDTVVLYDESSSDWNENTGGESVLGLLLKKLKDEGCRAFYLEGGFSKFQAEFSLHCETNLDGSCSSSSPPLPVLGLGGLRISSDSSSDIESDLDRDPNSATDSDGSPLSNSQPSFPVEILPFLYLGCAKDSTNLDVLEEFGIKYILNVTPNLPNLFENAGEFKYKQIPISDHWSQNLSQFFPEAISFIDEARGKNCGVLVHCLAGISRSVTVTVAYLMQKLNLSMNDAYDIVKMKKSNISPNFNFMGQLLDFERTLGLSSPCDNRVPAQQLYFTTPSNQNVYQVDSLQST

Structure (SMILES) | cell count [1] | inhibition [1] | inhibition of aggregation [2] | nuclei count [2] | inhibition [3] | nuclei count [3] | z-score [4, 13] | z-score [4, 14] | z-score [4, 15] | inhibition [5] | fluorescence slope [6] | NADPH fluorescence slope [7] | slope [8] | outcome [9] | inhibition [10] | inhibition [11] | inhibition [12]
C[N+]12CCC(CC1)C(OC(=O)C(O)(c1ccccc1)c1ccccc1)C2 (stereo not given) | 609 | -0.8% (inactive) | 3.7% (inactive) | 106% | -71.3% (inactive) | 119% | -0.393 | -0.0364 | 0.334 | 3.45% (inactive) | -0.526 (inactive) | -2.4e-05 (inactive) | 0.00456 (inactive) | inactive | -10.3% (inactive) | 6.28% (inactive) | 21.7% (inactive)
CC(C)(Oc1ccc(CCNC(=O)c2ccc(Cl)cc2)cc1)C(=O)O | 649 | -3% (inactive) | 5.2% (inactive) | 107% | -101% (inactive) | 135% | -0.113 | -1.08 | -0.613 | 15.3% (inactive) | -0.452 (inactive) | -4.1e-05 (inactive) | 0.00448 (inactive) | inactive | 39.4% (inactive) | 9.06% (inactive) | 22.2% (inactive)
Nc1ccc2cn[nH]c2c1 | 616 | 0.3% (inactive) | 9% (inactive) | 94.8% | -58.4% (inactive) | 123% | -0.59 | 0.481 | -0.693 | 5.79% (inactive) | -0.531 (inactive) | -2.3e-05 (inactive) | 0.00412 (inactive) | inactive | -10.8% (inactive) | 3.56% (inactive) | 33% (inactive)
CCC[C@@H]1C[C@@H](C(=O)N[C@H]([C@@H](C)O)[C@H]2O[C@H](SC)[C@H](O)[C@@H](O)C2O)N(C)C1 (stereo not given in full) | 619 | -4.3% (inactive) | 2.3% (inactive) | 101% | -57.7% (inactive) | 123% | -0.311 | -0.277 | 0.417 | 8% (inactive) | -0.465 (inactive) | 2.2e-06 (inactive) | 0.0059 (inactive) | inactive | 35.8% (inactive) | 19.5% (inactive) | 27.3% (inactive)
CN1C2C=C3C(C#N)=C(N)C(C#N)(C#N)[C@@H](c4ccc(Cl)cc4)[C@@H]3C1CC2 (stereo not given in full) | 492 | -3.5% (inactive) | 11.7% (inactive) | 110% | -63.9% (inactive) | 120% | 1.1 | -0.782 | 0.349 | -2.47% (inactive) | -0.517 (inactive) | -1.7e-05 (inactive) | 0.00502 (inactive) | inactive | 11.6% (inactive) | 13.8% (inactive) | 29.9% (inactive)
O=C(CSc1nnc(-c2ccco2)c(-c2ccco2)n1)Nc1ccccc1 | 582 | -9.5% (inactive) | -9.2% (inactive) | 100% | -30.7% (inactive) | 123% | 0.318 | -1.08 | 1.26 | 1.6e-07% (inactive) | -0.358 (inactive) | -1.6e-05 (inactive) | 0.00359 (inactive) | inactive | 17.3% (inactive) | -13.8% (inactive) | 6.55% (inactive)
COc1cccc(Cn2c(Oc3ccccc3)nc3c2c(=O)n(C)c(=O)n3C)c1 | 373 | -4.8% (inactive) | 17.7% (inactive) | 87.9% | -67.3% (inactive) | 150% | -0.332 | -0.584 | 0.142 | 1.04% (inactive) | -0.369 (inactive) | -2.2e-05 (inactive) | 0.00481 (inactive) | inactive | 8.33% (inactive) | 19.3% (inactive) | 10.3% (inactive)
Cc1cccc(OCC(=O)N2CCC(N3CCCCCC3)CC2)c1 | 395 | -7.8% (inactive) | 17.2% (inactive) | 97.5% | -247% (inactive) | 128% | 1.59 | 1.35 | -0.179 | 5.57% (inactive) | -0.384 (inactive) | -4.7e-05 (inactive) | 0.00464 (inactive) | inactive | 17.1% (inactive) | -0.464% (inactive) | 3.84% (inactive)
CCCOc1ccc(N2C(=O)C3ON(c4ccccc4)C(c4ccc(O)c(OC)c4)C3C2=O)cc1 (stereo not given) | 413 | -5.2% (inactive) | 2.2% (inactive) | 110% | -53.3% (inactive) | 124% | 0.885 | -0.229 | -0.338 | 7.42% (inactive) | -0.41 (inactive) | -0.0001 (inactive) | 0.00809 (inactive) | inactive | -8.77% (inactive) | 16.5% (inactive) | 16.8% (inactive)
Cn1c2c(c(=O)n(C)c1=O)C(NC(=O)C(C)(C)C)(C(F)(F)F)C(=O)N2 (stereo not given) | 538 | -3.9% (inactive) | 0.9% (inactive) | 103% | -105% (inactive) | 131% | -0.683 | -0.488 | -0.945 | 5.26% (inactive) | -0.51 (inactive) | -6.1e-05 (inactive) | 0.00635 (inactive) | inactive | 17.2% (inactive) | 14.7% (inactive) | 16.6% (inactive)
